The whole screen tested about 300,000 compounds, of which about 37,000 (12%) were called active. For the sample, actives were picked, then their nearest neighbours and some compounds at random. Unmarked numbers belong to inactive results. Cut-off read from the data, not from the text of the source: active = max response mostly above about 13% (no sharp cut-off); inactive = mostly below about 14%.
Test: Cycloheximide Counterscreen for Small Molecule Inhibitors of Shiga Toxin; note: read at 38.3 µM for the half of the compounds with a filed dose; 0% is about no effect
Conditions: cell reporter, cycloheximide protein synthesis inhibition counterscreen; active compounds read high

| SMILES | max response |
| --- | --- |
| CCN1CCN(CC(=O)Nc2sc3c(c2C#N)CCC3)CC1 | 1.34% |
| CCNC(=O)N1CCCC(C(=O)c2ccc(-c3ccccc3)cc2)C1 (stereo not given) | 35% (active) |
| Cc1ccccc1CC1(CO)CCCN(Cc2ccc3c(c2)OCCO3)C1 (stereo not given) | -2.18% |
| CCOC(=O)c1c(C(C#N)C#N)cc(C)nc1C | 1.41% |
| CCNC(=O)Nc1ccc(S(=O)(=O)Nc2cnc(C)nc2C)cc1 | -7.45% |
| COc1cc(NS(=O)(=O)c2ccc(NC(=S)NC(=O)c3ccccc3)cc2)nc(OC)n1 | -6% |
| COCCCNC(=S)N1CCN(c2nc(-c3cccc(OC)c3)cs2)CC1 | 9.62% |
| Cc1nc(SCc2ccc(F)cc2)c([N+](=O)[O-])[nH]1 | 12.6% (active) |
| COC(=O)C1CCN(CC(N)=O)CC1 | -5.67% |
| CC1CCN(C(=O)CN(c2ccc(Oc3ccccc3)cc2)S(C)(=O)=O)CC1 | 0.761% |
| CCn1cc(C(=O)N[C@@H](C)C(=O)NCCO)c(=O)c2cc3c(cc21)OCO3 | -1.13% |
| Cc1ccc(C(=O)NCCNS(=O)(=O)c2ccccc2)cc1 | -4.96% |
| O=C(COc1ccccc1)NCCc1nc2ccccc2[nH]1 | -4.17% |
| O=C(N/N=C/c1ccc(O)c2ccccc12)c1cccnc1 | 15.4% |
| CCn1c(COc2ccccc2)nnc1SCC(=O)Nc1ccc2c(c1)OCCO2 | 8.26% |
| Cc1nc(C)c(C(=O)Nc2cccc(C)c2C)o1 | -2.15% |
| C=CCOc1cccc(C2NC(=O)c3ccccc3O2)c1 (stereo not given) | 11.8% |
| CCCNC(=S)N1CCCC(c2nc3ccccc3[nH]2)C1 (stereo not given) | -2.62% |
| Cc1ccc(C(C[N+](=O)[O-])c2c(C)cc3ccccn23)cc1 (stereo not given) | -2.05% |
| CCOC(=O)c1cn(CC(=O)Nc2ccc(C(C)C)cc2)nn1 | -2.13% |
| Cc1ccc(-c2noc(CNC(=O)c3ccoc3C)n2)cc1 | 11% |
| O=C(/C=C/c1ccc([N+](=O)[O-])cc1)NCCSCc1ccco1 | 9.78% |
| O=C(c1ccc2c(c1)N(Cc1ccc(F)cc1)C(=O)c1ccccc1S2(=O)=O)N1CCN(c2ccccn2)CC1 | 0.32% |
| O=C(CCc1nnc(Cc2ccc3c(c2)OCO3)o1)NCCc1ccccc1Cl | 4.94% |

| SMILES | max response |
| --- | --- |
| CCOc1ccc2nc(Cl)c(C3CC(c4ccccc4)=NN3C(=O)c3cccs3)cc2c1 (stereo not given) | -1.42% |
| CCOC(=O)C(=CNc1cccc(C)n1)C(=O)OCC | 11.4% |
| O=C(c1cnc(Cl)c(Cl)c1)N1CCN(S(=O)(=O)c2ccc(F)cc2)CC1 | -7.24% |
| O=C(CCC(=O)c1cccs1)NC1CCCCCC1 | 21.2% (active) |
| O=C(Nc1ccc2c(c1)CCC2)c1cccc(S(=O)(=O)N2CCN(c3ccc(F)cc3)CC2)c1 | 18.6% (active) |
| CCS(=O)(=O)Nc1ccc(C(=O)NCCSc2ccccc2)cc1 | 30% (active) |
| O=S(=O)(Oc1ccccc1C(=S)N1CCOCC1)c1ccc(Cl)cc1 | -1.08% |
| Cc1ccc(NC(=O)Nc2cc(-c3ccccc3)nn2C)cc1Cl | 1.12% |
| COc1cc2c(C(=O)N3CCN(C)CC3)c(CSc3ccccc3)n(C)c2cc1Br | -3.14% |
| COc1cc(/C=N/O)ccc1OCc1ccc([N+](=O)[O-])cc1 | 88.7% (active) |
| CCCOc1cccc(C(=O)Nc2nnn(CCC)n2)c1 | 26.2% (active) |
| O=C(Nc1nc2ccccc2s1)c1ccc2c(c1)OCO2 | 16.2% (active) |
| CC1CCCCN1C(=O)CCS(=O)(=O)Cc1ccccc1 (stereo not given) | -0.307% |
| Cc1cc(C(=O)COC(=O)c2cccs2)c(C)n1-c1c(C)n(C)n(-c2ccccc2)c1=O | 16.4% |
| CCOC(=O)/C(=N\Nc1ccccc1Cl)N(C)C1CCS(=O)(=O)C1 (stereo not given) | -5.92% |
| O=C(CNCc1ccc(Cl)cc1)Nc1cccc(C(=O)O)c1 | -7.34% |
| Cc1cccc(C)c1NC(=O)N1CC(C)OC(C)C1 (stereo not given) | -0.915% |
| Cc1cccc2c1N(CCOc1ccccc1)C(=O)C2=O | 8.28% |
| COc1ccc(-c2cc(C(=O)NC(Cc3c[nH]c4ccccc34)C(=O)O)c(C)o2)cc1OC (stereo not given) | 32.9% (active) |
| COc1cc(/C(=C/c2ccccc2)c2ccccc2)c2c(c1)oc1ccccc12 | -1.79% |
| CC(C)c1nnc(NC(=O)COC(=O)/C=C/c2ccc([N+](=O)[O-])cc2)s1 | -2.23% |
| CC(C)NC(=O)C(=O)N/N=C/c1ccco1 | 6.82% |
| CC(=O)c1ccc(S(=O)(=O)N2CCC3(CC2)OCCO3)cc1 | -6.29% |
| CCOC(=O)CSc1nnc(-c2ccc([N+](=O)[O-])cc2)o1 | -0.444% |

| SMILES | max response |
| --- | --- |
| Cc1ccccc1N1CCN(S(=O)(=O)c2ccc3ccccc3c2)CC1 | -1.83% |
| c1ccc2c(c1)C(=NC1CCCCC1)NC2=NC1CCCCC1 | -4.35% |
| CCc1nn(CC(=O)N2CCN(c3cc(C)ccc3C)CC2)c(=O)c2cc3occc3n12 | -8.63% |
| Cc1ccc(Cl)c(NC(=O)CN2CCN(C=O)CC2)c1 | 5.32% |
| O=C(NNc1ccccc1Cl)C(O)(c1cccc(C(F)(F)F)c1)c1cccc(C(F)(F)F)c1 | -4.75% |
| CCn1c(SCC(=O)Nc2ccc(Br)cc2)nc2sc3c(c2c1=O)CCN(C)C3 | 9.46% |
| COc1ccc(CCN2C(=O)N(c3ccc(OC)cc3)C(=O)C2CC(=O)Nc2ccc(OC)cc2)cc1 (stereo not given) | 1.2% |
| CC(=O)N1CCC(N(C(=O)Nc2ccc(Cl)cc2)C(C)C)CC1 | 9.65% (active) |
| Cc1ccc(C(=O)OC2CCCN(C)C2)cc1 (stereo not given) | 6.14% |
| COCC(C)NC(=O)c1ccc(Cl)c(Cl)c1 (stereo not given) | 0.894% |
| O=C(Oc1ccc2c(c1)CCC2)N1CCOCC1 | 53.5% (active) |
| O=C(NCc1cccs1)c1ccc2c(c1)ncn2C1CCCC1 | 31.8% (active) |
| COc1ccc(CNC(=O)CN(c2ccc(OC)c(Cl)c2)S(=O)(=O)c2ccc(C)cc2)cc1 | 6.81% |
| CCN(CC(=O)N1CCCC1)S(=O)(=O)c1ccc(F)cc1 | -0.599% |
| CCc1ccc(NC(=O)CS(=O)CC(=O)N2CCN(c3ccccc3F)CC2)cc1 (stereo not given) | 3.43% |
| O=C(NCC1CCCO1)c1ccc2ccccc2n1 (stereo not given) | 29.9% (active) |
| COc1ccc(OC)c(C2C3=C(N=c4s/c(=C\c5cccc(O)c5)c(=O)n42)c2ccccc2CC3)c1 (stereo not given) | -1.53% |
| CC(=O)c1nn(-c2cccc(C(F)(F)F)c2)c(=O)[nH]c1=O | -1.16% |
| O=C(NCCCN1CCOCC1)c1cc(-c2cccc(O)c2)on1 | 2.22% |
| O=C(CN1C(=O)COc2ccc(Cl)cc21)N1CCOCC1 | -0.636% |
| Cc1sc2ncnc(Sc3nc4ccccc4s3)c2c1C | -3.1% |
| O=C(CCN1CCCO1)N1CCCC(N2CCN(c3cccc(C(F)(F)F)c3)CC2)C1 (stereo not given) | 7.08% |
| N/C(=N\OC(=O)N1c2ccccc2Sc2ccccc21)c1ccc(Br)cc1 | -1.54% |
| COc1ccc(C(=O)n2nc(C)c(Br)c2C)cc1OC | -2.74% |

| SMILES | max response |
| --- | --- |
| Cc1cc(OCCCCOc2ccc(C#N)cc2)ccc1[N+](=O)[O-] | -6.16% |
| CCN(CC)CCN1C(=O)C(=O)/C(=C(/O)c2ccccc2)C1c1ccccc1F (stereo not given) | -1.86% |
| CC(=O)OC(C(=O)NC1CCCCC1)c1ccccc1 (stereo not given) | -1.59% |
| CCOC(=O)C1=C(c2ccc(OC)cc2)C(=O)c2ccccc2C1=O | 1.07% |
| CC(C)Oc1ccc(Oc2ccc(C(F)(F)F)cn2)cc1 | 10.2% |
| O=C(NC1CCCC1)C(=O)c1c[nH]c2ccccc12 | 49.1% (active) |
| O=C(Oc1ccc([N+](=O)[O-])cc1)c1ccc(Cl)c(S(=O)(=O)N2CCCCC2)c1 | 7.89% |
| CC(NC(=S)NNS(=O)(=O)c1ccc(C(C)(C)C)cc1)c1ccccc1 (stereo not given) | -3.09% |
| O=C(/C=C/c1ccco1)Nc1cccc(-c2nc3ccccc3[nH]2)c1 | 51.8% (active) |
| COC(=O)[C@@H](NC(=O)NCc1cccc(OC)c1)C(C)C | -2.02% |
| COc1ccc(C(C)NC(=O)C23CC4CC(CC(C4)C2)C3)cc1 (stereo not given) | -0.477% |
| Cc1ccc(Cn2c(=N)c(S(=O)(=O)c3ccc(C)cc3)cc3c(=O)n4ccccc4nc32)cc1 | -2.4% |
| CCOC(=O)c1csc(NC(=O)Nc2cccc(OC)c2)n1 | 15% (active) |
| Cn1nccc1/C=N\NC(=O)c1ccc(Cl)cc1 | 14.7% (active) |
| Cc1ccc(S(=O)(=O)NCC(=O)N2CCN(c3ccccn3)CC2)cc1 | -5.16% |
| COc1ccc(NS(=O)(=O)c2cc(NC(=O)CC(=O)c3ccc([N+](=O)[O-])cc3)ccc2C)cc1 | -3.18% |
| CC(C)N(C(=O)c1ccc(-c2ccccc2F)cc1)C(C)C | -2.02% |
| O=C(Nc1ccc(-n2ccnc2P(=O)(O)c2ccccc2)cc1)c1ccccc1Br | 2.05% |
| CCCCN(CCCC)CCNC(=O)CN1C(=O)COc2ccc(S(=O)(=O)N3CCOCC3)cc21 | -2.14% |
| COCCNC(=O)c1ccc(Cn2c(SCC(=O)NCC3CCCO3)nc3ccc(Br)cc3c2=O)cc1 (stereo not given) | -4.2% |
| Cc1cc(C)nc(N2CCC(C(=O)Nc3ccc4c(c3)OCCO4)CC2)n1 | 11.4% |
| Cc1ccccc1-n1c(SCC(=O)Nc2cccc3ccccc23)nc(O)cc1=O | -2.55% |
| O=C1c2ccccc2C(=O)c2c1cccc2N1CCN(Cc2ccccc2)CC1 | 1.13% |

From PubChem BioAssay AID2314 (National Center for Advancing Translational Sciences (NCATS), 2010)
